Screens: PubChem, National Center for Advancing Translational Sciences (NCATS)
Only a selection was taken, and hits are over-represented in it overall.
Shiga inhibitor: inhibitors of Shiga toxin in Vero cells. Vero cells, Shiga toxin protein synthesis inhibition reporter. inhibition, % at 38.7 µM. hit rate 9.2% among 290,000; in the data active = inhibition mostly above about 28%, no sharp cut-off; inactive = mostly below about 43%; note: 0% is about no effect
AmpC inh no detg: inhibitors of E. coli AmpC beta-lactamase without detergent; P00811; AmpC nitrocefin hydrolysis, absorbance 480 nm, 0.0001% Triton; Potency, µM (highest dose often 57.1 µM), for the others: at the highest dose activity change, negative = inhibition, hits mostly inhibitors; hit rate 0.52% among 330,000; AID 485341;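 note: potency is the fitted concentration of half-maximal effect; plate controls were no compound for no effect and no enzyme for full effect; nearly all actives have a fitted effect of over 20% in size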
Target sequence (P00811 whole entry, looked up): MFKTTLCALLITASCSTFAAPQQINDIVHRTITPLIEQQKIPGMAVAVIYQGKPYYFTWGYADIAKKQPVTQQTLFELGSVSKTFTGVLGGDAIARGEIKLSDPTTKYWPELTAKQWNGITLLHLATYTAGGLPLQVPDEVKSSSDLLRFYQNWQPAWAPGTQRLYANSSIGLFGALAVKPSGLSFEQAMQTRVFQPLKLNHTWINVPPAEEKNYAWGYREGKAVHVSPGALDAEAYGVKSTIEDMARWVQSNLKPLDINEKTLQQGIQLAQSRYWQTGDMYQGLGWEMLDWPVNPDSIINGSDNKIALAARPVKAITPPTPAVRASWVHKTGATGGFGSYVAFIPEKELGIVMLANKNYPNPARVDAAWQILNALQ
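20 mM phosphate pH 7.0 + 0.01% (detergent screen) or 0.0001% Triton X-100; 5.3 nM AmpC reagent; cpd preinc 15 min RT; nitrocefin (800 uM stock) to start; A480 q20 s × 4 min; Activity was normalised to no-enzyme and no-compound control wells.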
NS1 function inh: inhibitors of influenza NS1 protein function. hit rate 0.4% among 270,000. Potency, µM (highest dose often 46.1 µM), inactives show top-dose activity, positive = more growth. AID 2326; calls by dose curve; note: potency is the fitted concentration of half-maximal effect; actives are rising curves; nearly all actives have a fitted effect of over 50% in size
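OD600 was taken as the measure of yeast growth restored by compound in an NS1-expressing S. cerevisiae strain. Cells had been washed out of glucose medium and diluted 1:100 into galactose -URA medium, pH 6.0.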
Cycloheximide cs: counter-screen for Shiga toxin inhibitors: cycloheximide protein synthesis inhibition; cell reporter, cycloheximide protein synthesis inhibition counterscreen; max response, %; hit rate 12% among 300,000; AID 2314; in the data active = max response mostly above about 13%, no sharp cut-off; inactive = mostly below about 14%; note: read at 38.3 µM for the half of the compounds with a filed dose; 0% is about no effect
AmpC inh detg: blocks E. coli AmpC beta-lactamase in detergent assay; P00811; AmpC hydrolysis of nitrocefin, absorbance 480 nm, 0.01% Triton; Potency, µM (series often up to 114 µM), for the others: at the top dose activity change, negative = inhibition, usual class: inhibitors; hit rate 0.041% among 370,000; AID 485294;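 note: potency is the fitted concentration of half-maximal effect; 0% = no-compound wells and -100% = no-enzyme wells; nearly all actives have a fitted effect of over 25% in size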
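20 mM phosphate pH 7.0 + 0.01% (detergent screen) or 0.0001% Triton X-100; 5.3 nM AmpC reagent; cpd preinc 15 min RT; nitrocefin (800 uM stock) to start; A480 q20 s × 4 min; Activity was normalised to no-enzyme and no-compound control wells.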
* = called active by the depositor; ? = inconclusive; nt = not tested or not shown; [ ] = dose if it differs, or a comment. Unless noted, calls come from the whole dose curve; as a rule, active = well fitted curve in the direction sought with a large enough effect; inconclusive = small, poorly fitted or top-dose-only effect, or another doubt; inactive = no such curve, though single readings can be large; an effect the other way counts as inactive or inconclusive.

SMILES | Shiga inhibitor | AmpC inh no detg | NS1 function inh | Cycloheximide cs | AmpC inh detg
Cc1ccccc1C(=O)Nc1ccc2c(c1)OCCO2 | 19.7 | -11.5% | -11.1% | 17.8* | -1.0%
CCOc1ccc(OCc2ccc(C(=O)N3CCOCC3)cc2)cc1 | 44.4* | 26.5% | -5.0% | 36.2* | -13.7%
Cc1ccc(-c2nnc(-c3ccccc3S(=O)(=O)Cc3ccc(Cl)cc3)o2)cc1 | 10.7 | -9.6% | 10.9% | -0.4 | -0.8%
CCOC(=O)c1c(C)c(C(=O)NCCOC)c(C)n1CC | -9.4 | -6.3% | 2.4% | 6.3 | -7.6%
O=[N+]([O-])c1ccc(-c2ccc(/C=N/Nc3nc(NCc4ccccc4)nc(N4CCOCC4)n3)o2)cc1 | 36.6 | -11.1% | 2.3% | 8.9 | -9.7%
O=C1NCCN/C1=C\C(=O)c1cccc(Br)c1 | 71.6* | -6.4% | -44.6% | 34.2* | 4.2%
CCOC(=O)C1(Cc2ccccc2)CCCN(C(=O)C=C(C)C)C1 (stereo not drawn) | 86.0* | 85.1% | -38.1% | 24.2* | -7.8%
c1ccc(Nc2nc(-c3cccs3)cs2)nc1 | 88.1* | -44.2% | -60.9% | 32.8* | -3.8%
CCC1Nc2ncnc(N3CCOCC3)c2N(Cc2ccc(Cl)cc2)C1=O (stereo not drawn) | nt | 15.7% | nt | nt | nt
COc1ccc(-c2cc(-c3ccc4c(c3)NC(=O)CO4)nc3c2COc2ccc(F)cc2-3)cc1 | nt | nt | nt | nt | -3.9%
O=C(N/N=C1\CCc2ccccc21)c1ccccc1Cl | 95.8* | -22.3% | 13.0% | 52.9* | ?
CC(CO)(CO)Nc1ncnc2ccccc12 | nt | nt | 2.8% | nt | nt
Oc1ccc(Br)cc1/C=N/Nc1ncc(-c2ccccc2)cn1 | -17.1 | -35.7% | 3.8% | -3.0 | 1.4%
CCCCc1ccc(-c2nc(-c3ccncc3)no2)cc1 | 72.9* | -9.2% | -2.6% | 39.0* | -1.3%
Cc1ccc(-n2ncc3c(N(CC(C)C)CC(C)C)ncnc32)c(C)c1 | nt | nt | nt | nt | -2.9%
Cc1cc(C)cc(-n2ncc3c2CCCC3NC(=O)c2csnn2)c1 (stereo not drawn) | 21.6* | 27.5% | 0.3% | 14.3 | 7.9%
CC(C)(C)c1ccc(NC(=O)COc2ccc(-n3ccnc3)cc2)cc1 | 48.9* | -8.0% | -48.2% | 36.4* | -8.6%
CCC1S/C(=N/N=C/c2cccs2)NC1=O (stereo not drawn) | -5.5 | -24.3% | -8.3% | -4.2 | -6.2%
Cc1cc(C(=O)Nc2ccc(F)c(Cl)c2)on1 | 5.6 | -15.2% | 2.8% | 19.5* | -0.1%
Cc1ccc(-c2cc3nc(-c4ccc(Br)cc4)cc(N)n3n2)cc1 | -8.0 | -30.6% | 9.1% | 0.9 | ?
O=C(Nc1ccccc1C(=O)O)c1ccc(NC(=O)C2CC2)cc1 | -18.2 | -15.3% | -5.4% | 1.1 | -6.7%
COc1ccc(Cc2nnc(NC(=O)C3CCCO3)s2)cc1 (stereo not drawn) | 48.6 | -0.5% | -0.4% | 23.7* | -4.4%
CCn1nnnc1SCC(=O)Nc1nc2ccccc2s1 | 9.8 | -25.4% | -1.6% | 21.4* | 3.5%
Cc1cccc(-c2nnc(SCc3ccccc3)o2)c1 | 92.1* | -8.3% | -53.8% | 28.3* | -1.1%
O=C(Nc1ccc2[nH]ncc2c1)c1ccccc1 | 25.2 | -19.2% | 2.8% | 22.5* | -15.0%
SMILES | Shiga inhibitor | AmpC inh no detg | NS1 function inh | Cycloheximide cs | AmpC inh detg
N=C(N)S[C@H]1c2ccccc2-c2cc([N+](=O)[O-])ccc21 | nt | nt | 17.7% | nt | nt
COC(=O)c1cccc(NC(=O)c2cccc(OC)c2)c1 | 104.2* | nt | -54.7% | 53.4* | 3.0%
COc1ccc(CNc2cc(C)ccn2)c(O)c1 | 79.5* | -14.9% | 2.2% | 25.3* | 0.1%
CC1CN(S(=O)(=O)c2ccc(CN3C(=O)c4cccnc4C3=O)cc2)c2ccccc2O1 (stereo not drawn) | -8.9 | -12.8% | 8.6% | 4.4 | -13.7%
O=C(NCCCNC(=O)c1ccc(Cl)cc1Cl)c1ccccn1 | -5.8 | -7.0% | -2.8% | -3.3 | -0.8%
COCCCNC(=O)/C(C#N)=C1\N=C(NC(=O)c2cccs2)c2ccccc21 | 6.0 | -1.0% | -3.3% | 17.7* | 4.6%
CNc1ccccc1-n1ccc(-c2ccccc2)n1 | 86.5* | -17.2% | -17.1% | 35.6* | ?
O=C(CN1C(=O)c2cccnc2Oc2ccc(Cl)cc21)Nc1ccccc1F | 13.5 | -40.8% | 17.1% | 12.9* | -8.5%
C[C@@H](NC(=O)c1[nH]cnc1C(=O)Nc1nccs1)c1ccccc1 | nt | -10.1% | nt | nt | 3.7%
CCOC(=O)CN(C(=O)CSc1nnc(CNc2ccc(F)cc2)o1)c1ccccc1 | -6.0 | 24.5% | 5.2% | 21.9* | -11.0%
O=S1(=O)Nc2c(ccc3cccnc23)-c2ccccc21 | 29.4 | -28.9% | -193.8% | 7.8 | -7.9%
CCN(CC)S(=O)(=O)c1cc(C(=O)NC2=NCCS2)ccc1Cl | -2.2 | -26.5% | -112.2% | 0.8 | ?
Clc1ccc2nc(COc3ccccc3)[nH]c2c1 | nt | -33.3% | -84.8% | 33.7* | ?
O=C(COc1ccccc1)N1CCCC1 | -9.6 | -5.7% | nt | 12.4 | -11.5%
O=C1CC2C(CC(OC(=O)c3ccc(-c4ccccc4)cc3)C2CO)O1 (stereo not drawn) | 49.0* | 83.4% | -8.8% | 30.1* | 0.6%
Nn1c(SCC(=O)Nc2cccnc2Cl)nnc1-c1ccccc1 | nt | -12.9% | nt | nt | -3.9%
Cc1nnc(N2CCC(C(=O)N3CCCCC3)CC2)c2nn(-c3ccccc3)c(C)c12 | nt | nt | nt | nt | -11.5%
COC(=O)[C@]1(C)N[C@H](CN(C)C(=O)Nc2ccc(OC)cc2)[C@@H]2C(=O)N(Cc3ccccc3)C(=O)[C@@H]21 | nt | 62.9% | nt | nt | nt
CSc1ccccc1N=Cc1nc(-c2ccccc2)oc1O | 94.0* | -16.3% | -40.9% | 36.6* | -18.4%
COc1ccc(-c2csc(-c3[nH]cnc3N)n2)cc1 | 86.2* | -30.4% | nt | 28.3* | 2.0%
Cc1cccc(CC(=O)N2CC(=O)Nc3ccc(Br)cc3C2c2ccc(F)cc2)c1 (stereo not drawn) | nt | nt | nt | nt | -2.9%
O=C(CSCc1ccc(Cl)cc1)Nc1cccc(C(=O)O)c1 | 52.0* | -17.0% | 4.3% | 27.3* | -12.4%
O=C(CSc1c2c(nc3ccccc13)CCC2)Nc1ccc(F)cc1F | nt | nt | nt | nt | 0.7%
CC(C)c1ccc(/C=N/Nc2ccc(C(=O)O)cc2)cc1 | 9.1 | -43.3% | 13.1% | 2.3 | 1.1%
Cc1ccc(NC(=O)c2ccccc2)cc1 | 109.3* | -20.0% | -12.7% | 33.5* | 2.9%
O=C(Oc1oc(-c2ccco2)nc1C=Nc1ccc(Cl)cc1)c1ccco1 | 50.5* | -18.0% | -23.7% | 23.1* | -11.7%
C(=N\N=C\c1cccs1)/c1cccs1 | 71.2* | -10.5% | nt | 45.1* | 3.5%
CCOC(=O)C1CCN(C(=O)C2CCC(=O)N(Cc3cccc(C(F)(F)F)c3)C2)CC1 (stereo not drawn) | 32.4 | 136.2% | 10.0% | 13.6* | 3.1%
CC(C)NC(=S)N/N=C/c1c[nH]c2ccccc12 | 29.1* | -7.7% | 17.7% | 17.5* | ?
Cc1ccc2oc(=O)c3cc(C(=O)Nc4ccc(C)c(F)c4)sc3c2c1 | nt | nt | nt | nt | -7.1%
